Test results published in PubChem BioAssay (NCI).
The panel holds about 79,000 compounds, 15% with a hit somewhere; the sample as a whole holds those more often. Calls of active or inactive are those of the source. No stated cut-off is given here; in the data, active means growth inhibition above about 70%; inactive means the rest.

What was measured:
[1] = NCI Yeast Anticancer Drug Screen. Data for the rad50 strain (AID 155);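 further: 0% = growth of vehicle-only cultures of the same strain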; settings: S. cerevisiae rad50 strain growth inhibition; at 50.0 µM; hits give high values
Procedure, shortened: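 A DNA repair-deficient yeast mutant serves as the test organism; compound-induced growth inhibition is calculated against vehicle-treated cells.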

[2] = NCI Yeast Anticancer Drug Screen. Data for the mec2-1 strain (AID 157); settings: S. cerevisiae mec2-1 strain, at 50.0 µM, hits give high values
Procedure, shortened: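 Each compound was tested on mec2-1 yeast, a strain altered in DNA damage repair or cell cycle control. Growth inhibition is reported relative to vehicle.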

[3] = NCI Yeast Anticancer Drug Screen. Data for the sgs1 mgt1 strain (AID 161);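 further: 0% = growth of cultures given vehicle only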; settings: S. cerevisiae sgs1 mgt1 strain, at 50.0 µM, hits give high values
Procedure, shortened: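 Read-out: growth inhibition vs vehicle controls. Cells: mutant yeast strain deficient in DNA damage repair.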

[4] = NCI Yeast Anticancer Drug Screen. Data for the cln2 rad14 strain (AID 165);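 further: 0% = growth equal to vehicle treated cultures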; settings: S. cerevisiae cln2 rad14 strain, at 50.0 µM, hits give high values
Procedure, shortened: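 Test compounds were added to cln2 rad14 yeast cultures; inhibition of growth was then determined by comparison with vehicle treatment.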

[5] = NCI Yeast Anticancer Drug Screen. Data for the bub3 strain (AID 167); settings: S. cerevisiae bub3 mutant strain, at 50.0 µM, hits give high values
Procedure, shortened: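 Inhibition values come from growth of compound-treated mutant yeast normalised to vehicle-treated controls.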

[6] = NCI Yeast Anticancer Drug Screen. Data for the mlh1 rad18 strain (AID 175); settings: S. cerevisiae mlh1 rad18 strain growth inhibition; at 50.0 µM; hits give high values
Procedure, shortened: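 Inhibition values reflect reduced growth of mutant yeast versus vehicle-treated controls following compound exposure; the mutations affect DNA damage repair.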

Measured: growth inhibition

Cc1nc2c(ncn2C2OC(CO)C(O)C2O)c(=O)[nH]1 (stereo not given)
inactive: [1] -2.7% | [2] 11.2% | [3] -2.7% | [4] -3.7% | [5] 0.85% | [6] -18.4%

O=C(Nc1cccc2ccccc12)c1ccco1
inactive: [1] 14.8% | [2] 16.5% | [3] 8.6% | [4] 3.8% | [5] 1.65% | [6] 7.9%

CCOC(=O)c1ccnc(F)c1
inactive: [1] 3.8% | [2] -15.7% | [3] -6.15% | [4] -8.8% | [5] 1% | [6] 3.6%

COc1ccccc1NC(=O)Oc1ccc(C#N)cc1
inactive: [1] 7.2% | [2] -14.5% | [3] 15% | [4] -1.8% | [5] 9.75% | [6] 0.4%

Cc1c(N)cc2c(c1[N+](=O)[O-])C(C)(C)CC2(C)C
inactive: [1] 3.15% | [2] -14.1% | [3] 1.6% | [4] -5.2% | [5] 11.9% | [6] -0.85%

O=C(NC(c1ccccc1)c1cccs1)c1cccs1 (stereo not given)
inactive: [1] -2.95% | [2] -4.45% | [3] 1.05% | [4] -38.4% | [5] 30.1% | [6] 3.95%

O=C1OC(=O)c2ccc(SCC(O)CCl)c3cccc1c23 (stereo not given)
active: [1] 99.4% | [2] 99.5% | [3] 98.7% | [4] 95.8% | [5] 98.9% | [6] 99.2%

C1CSCCSCSCCS1
inactive: [1] 32.1% | [2] 11.8% | [3] 17.8% | [4] 30.7% | [5] 42.4% | [6] 17.8%

CC(=O)CC(=O)ON(C)C(C)=O
inactive: [1] -8.85% | [2] 19.2% | [3] -15.8% | [4] 8.45% | [5] -14.3% | [6] -11.6%

CCN(CC)/N=C\c1c2ccccc2cc2ccccc12
inactive: [1] 19.8% | [2] 11.2% | [3] 7.7% | [4] 9.4% | [5] 13.3% | [6] 60.4%

C(=C/c1ccccc1)/CN1CCCCC1
inactive: [1] 29.4% | [2] 19.4% | [3] 36% | [4] 11.4% | [5] 37.2% | [6] 29.4%

COC(=O)NC(Cc1ccccc1)NC(=O)OC(C)(C)C (stereo not given)
inactive: [1] -30.6% | [2] -46% | [3] -20.5% | [4] -0.95% | [5] -4.25% | [6] -12.9%

CCC1(c2ccccc2)SC(N)=NC1=O (stereo not given)
inactive: [1] 2.15% | [2] 2.75% | [3] -12.8% | [4] -8.45% | [5] 1.05% | [6] -0.6%

CCOC(=O)C(C#N)=C1CC(C)OC(C)C1 (stereo not given)
inactive: [1] 12.3% | [2] 0.65% | [3] 5.85% | [4] -33.6% | [5] 17.4% | [6] 4.15%

NNC(=O)C1C2C=CC(C2)C1C(=O)NN (stereo not given)
inactive: [1] 7.6% | [2] -8.05% | [3] -11.7% | [4] -35% | [5] 4.15% | [6] 4.2%

COc1ccc(CNc2ncccn2)cc1
inactive: [1] 14.1% | [2] -23.7% | [3] 0.7% | [4] 9.5% | [5] -12% | [6] 13.5%

CCOC(=O)/C(=C/c1ccc(N(C)C)cc1)N(CC)CC
inactive: [1] -34.2% | [2] -10.2% | [3] -14.9% | [4] 13.4% | [5] 7.25% | [6] -18.6%

CC1C=CC(O)[C@]2(CO)CC3(CCC12)OCCO3 (stereo not given in full)
inactive: [1] -13.7% | [2] 3.95% | [3] -13.6% | [4] 17.6% | [5] -12.7% | [6] -16.3%

CC(C)(c1ccc(C(=O)O)cc1)c1ccc(C(=O)O)cc1
inactive: [1] -1.65% | [2] 5.05% | [3] -1.1% | [4] -5.7% | [5] -14.5% | [6] -9.15%

CCCCCCCCCCCCCCCCOc1ccccn1
inactive: [1] -9.75% | [2] -20.6% | [3] -14.8% | [4] -18.8% | [5] -21.6% | [6] -6.9%
